Molecular target: Follistatin (Homo sapiens) (UniProt P19883)
Experiment: follistatin binders on small-molecule microarrays, primary screen, biochemical, small-molecule microarray, 635/667 nm fluorescence (AID 1132)
Details: FST binding, 635 nm fluorescence, higher = more signal

Sequence of Follistatin (Homo sapiens) (P19883 whole entry, looked up): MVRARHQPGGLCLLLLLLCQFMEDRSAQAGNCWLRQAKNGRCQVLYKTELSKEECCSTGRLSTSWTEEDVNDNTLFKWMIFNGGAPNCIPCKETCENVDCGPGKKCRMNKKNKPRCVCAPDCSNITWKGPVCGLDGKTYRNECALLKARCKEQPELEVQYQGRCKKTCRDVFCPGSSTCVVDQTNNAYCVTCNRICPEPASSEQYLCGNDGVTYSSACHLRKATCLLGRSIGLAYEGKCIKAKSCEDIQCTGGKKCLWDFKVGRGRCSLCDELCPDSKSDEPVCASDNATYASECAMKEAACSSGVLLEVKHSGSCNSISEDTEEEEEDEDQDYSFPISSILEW

| SMILES | composite z-score |
| --- | --- |
| CC(C)C(=C=CC[C@@H](O)c1ccc(OCCO)cc1)CCO | 1.26 |
| CC#CCO[Si](C#CCCCCCC)(C(C)C)C(C)C | -2.99 |
| CN(C)CCCC[C@@H]1NC(=O)[C@H]2C[C@@H](C(=O)NCc3ccc(F)cc3)[C@@H](c3ccc(O)cc3)N2C1=O | 1.41 |
| CC(C)N1CC=CC23O[C@@H]4C=CCCOC(=O)C4[C@H]2C(=O)N(CCCCCO)[C@@H]3C1=O (stereo not given in full) | -1.21 |
| COCCOC(=O)N1C(=O)[C@@]2(c3ccccc31)[C@H](C(=O)N1CCCCCCC1)[C@H]1C(=O)O[C@H](c3ccccc3)[C@H](c3ccccc3)N1[C@@H]2c1ccc(O)cc1 | 1.41 |
| C#CCN([C@H](/C=C/C1CC1)[C@@H](O)Cc1ccccc1)[C@@H](Cc1ccccc1)C(=O)OC | 0.794 |
| COC(=O)[C@@]1(Cc2ccc(F)cc2)[C@H]2c3cc(C(=O)N(C)C)n(CCn4cc([N+](=O)[O-])nc4C)c3C[C@H]2CN1C(=O)c1ccccc1 | -0.394 |
| CCOC(=O)C[C@H]1[C@H](OC(=O)Cc2ccc3c(c2)OCO3)[C@@H](NC(=O)c2ccccc2)c2cc(OCCCO)ccc2N1C(=O)Cc1ccc(OC)cc1 | 0.19 |
| C[N+](C)(C)CCCC[C@@H]1NC(=O)[C@H]2C[C@@H](C(=O)NCCCCCNC(=O)CS)[C@@H](c3ccc(O)cc3)N2C1=O | 1.07 |
| CN1C(=O)[C@]2(CCS(=O)(=O)c3ccccc3)N=C(c3ccc(OCCCO)cc3)O[C@@H]2c2ccccc21 | 1.47 |
| O=C1O[C@@H](c2ccccc2)[C@@H](c2ccccc2)N2[C@@H](c3ccc(OCCO)cc3)[C@]3(C(=O)Nc4ccc(C#CCCO)cc43)[C@@H](C(=O)Nc3nc4ccccc4s3)[C@H]12 | 1.4 |
| COCCn1c(C(=O)N2CCCC2)cc2c1C[C@H]1CN(C(=O)c3ccccc3)[C@@](Cc3ccccc3)(C(=O)OC)[C@@H]21 | 0.298 |
| CC(C)(C)N1CC=CC23O[C@@H]4/C=C\CCCOC(=O)C4[C@H]2C(=O)N(CCCCCCO)[C@@H]3C1=O (stereo not given in full) | -0.93 |
| CCCC[C@@H](O)C1=C(COC)Cn2c(=O)n(-c3ccccc3)c(=O)n2[C@H]1CO | -0.266 |
| COC(=O)[C@@H]1N=C(c2ccc(OCCCO)cc2)O[C@@H]1c1ccccc1CN=[N+]=[N-] | 0.233 |
| CN1C=C(C(=O)OCCS(C)(=O)=O)C(C(=O)OCCS(C)(=O)=O)=CC(CCCO)=CC1c1ccc(CN2CCCC2)cc1 (stereo not given) | 1.06 |
| COCCOC(=O)N1C(=O)[C@@]2(c3ccccc31)[C@H](C(N)=O)[C@H]1C(=O)O[C@H](c3ccccc3)[C@H](c3ccccc3)N1[C@@H]2c1ccc(OCCO)cc1 | 1.11 |
| CC(C)CNC(=O)[C@@H]1c2ccccc2C(=O)N(C(C)C)[C@H]1c1ccc(CO)cc1 | 0.659 |

| SMILES | composite z-score |
| --- | --- |
| CC(C)c1ccc(NN2C(C(O)C(C)C)C=CC3C(=O)N(c4ccccc4)C(=O)C32)cc1 (stereo not given) | 0.754 |
| COCCOC(=O)N1C(=O)[C@@]2(c3cc(C#CCC(C(=O)OC)C(=O)OC)ccc31)[C@H](C(=O)N1CCCCCCC1)[C@H]1C(=O)O[C@H](c3ccccc3)[C@H](c3ccccc3)N1[C@@H]2c1ccccc1OCCO | 1.45 |
| O=C(NCCO)C1=C[C@H](Oc2ccccc2I)[C@@H](O)[C@H](NCc2ccc(F)cc2)C1 | 1.31 |
| COC(=O)Cn1c(C(=O)N(C)C)cc2c1C[C@H]1CN(C(=O)c3ccccc3)[C@@](Cc3ccc(OC)cc3)(C(=O)OC)[C@@H]21 | 0.371 |
| [N-]=[N+]=NCc1ccccc1C[C@]1(C(=O)NCc2ccccc2)N=C(c2ccc(OCCCO)cc2)O[C@H]1c1ccccc1CN=[N+]=[N-] | 0.821 |
| CC(=O)NCCCC[C@@H]1NC(=O)[C@H]2C[C@@H](C(=O)NCCCCCC[N+](C)(C)C)[C@@H](c3ccc(O)cc3)N2C1=O | 1.26 |
| [N-]=[N+]=NCc1ccccc1C[C@]1(C(=O)N2CCCCC2)N=C(c2ccc(OCCCO)cc2)O[C@H]1c1ccccc1 | 0.351 |
| COc1ccc(CCNC(=O)[C@@]2(Sc3ccc(C)cc3)CC(=O)N(C(C)C)[C@@H]2c2ccc(CO)cc2)cc1 | -0.616 |
| COC(=O)C(CC#Cc1ccc2c(c1)[C@]1(C(=O)N2)[C@H](c2ccc(O)cc2)N2[C@H](c3ccccc3)[C@H](c3ccccc3)OC(=O)[C@H]2[C@@H]1C(=O)N1CCc2cc(OC)c(OC)cc2C1)C(=O)OC | 1.36 |
| COc1ccccc1CN1C(=O)c2ccccc2[C@](Cc2ccccc2I)(C(=O)NCCCN(C)C)[C@@H]1c1ccc(CO)cc1 | 0.489 |
| CN1C(=O)C2C(C1=O)C1C=C(c3ccc(CO)cc3)C2C(c2cccs2)N1C (stereo not given) | -0.0613 |
| NCCCC[C@@H]1NC(=O)[C@H]2C[C@@H](C(=O)NCc3ccc(F)cc3)[C@@H](c3cccc(OCCO)c3)N2C1=O | 1.32 |
| CC(C)(C)OC(=O)CC[C@]1(C(=O)N2CCOCC2)N=C(c2ccc(OCCCO)cc2)O[C@H]1c1ccccc1CN=[N+]=[N-] | 1.42 |
| CC(C)[C@@H](C(=O)O)n1cc(-c2ccccc2)nn1 | 0.098 |
| NCCCC[C@@H]1NC(=O)[C@H]2C[C@@H](C(=O)NCc3ccc(F)cc3)[C@@H](c3ccc(O)cc3)N2C1=O | 1.32 |
| O=C1OCCC=C[C@H]2OC34C=CCN(c5ccc(Cl)cc5)C(=O)[C@H]3N(CCO)C(=O)[C@@H]4C12 (stereo not given in full) | -0.367 |
| O=C1O[C@@H](c2ccccc2)[C@@H](c2ccccc2)N2[C@@H](c3ccc(O)cc3)[C@]3(C(=O)Nc4ccc(C#CC5=CCCCC5)cc43)[C@@H](C(=O)N3CCCCCCC3)[C@H]12 | 1.4 |
